Most compounds without a hit are left out; they make up all but 9.2% or so of the library.
NPC1 promoter act = NPC1 promoter activation. Huh7 NPC1 promoter luciferase reporter, 24 h. Potency, µM (titrated, usually from 9.22 µM), inactives show at the top dose activation, usual class: activators. actives 2.4% (n = 320,000). AID 485313; further: % of control where 0% means no effect; nearly all actives have a fitted effect of over 60% in size
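Luminescence read-out of NPC1 promoter-driven luciferase in stably transfected Huh7 cells; compounds delivered in DMSO and left 24 h at 37C, 5% CO2, qHTS titration format.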
FLuc modulator = inhibits or activates purified firefly luciferase, miR-21 counter-screen. purified FLuc, Km substrates, luminescence inhibition. AID 588342. actives 6.9% (n = 360,000). Potency, µM (highest dose often 57.5 µM), without a hit: at the top dose activity change, negative = inhibition, hits mostly inhibitors. P08659;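 further: plate controls were vehicle for no effect and reference inhibitor for full effect; nearly all actives have a fitted effect of over 55% in size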
Target sequence (P08659 whole entry, looked up): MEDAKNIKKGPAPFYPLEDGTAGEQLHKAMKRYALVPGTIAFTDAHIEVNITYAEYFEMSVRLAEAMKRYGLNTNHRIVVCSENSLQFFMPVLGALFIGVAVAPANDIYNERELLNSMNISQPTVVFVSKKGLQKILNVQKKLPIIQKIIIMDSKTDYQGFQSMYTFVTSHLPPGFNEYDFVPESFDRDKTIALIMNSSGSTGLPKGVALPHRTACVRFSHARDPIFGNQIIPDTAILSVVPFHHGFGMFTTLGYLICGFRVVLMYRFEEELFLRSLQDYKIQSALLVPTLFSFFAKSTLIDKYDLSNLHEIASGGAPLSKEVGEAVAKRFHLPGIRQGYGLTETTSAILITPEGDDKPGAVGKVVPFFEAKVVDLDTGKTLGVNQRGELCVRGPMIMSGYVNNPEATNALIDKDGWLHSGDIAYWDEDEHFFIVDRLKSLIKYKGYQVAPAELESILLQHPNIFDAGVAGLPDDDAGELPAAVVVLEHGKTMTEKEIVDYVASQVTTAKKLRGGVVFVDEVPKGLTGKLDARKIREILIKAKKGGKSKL
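Purified P. pyralis luciferase (10nM final) with 10uM D-luciferin and 10uM ATP (Km levels) in 50mM Tris acetate pH 7.5, 10mM Mg acetate, 0.01% Tween-20, 0.05% BSA; qHTS 6-point titration, ~60 µM downward; luminescence read.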
SMN2 splice up = enhancers of SMN2 splice variant expression. HEK293 SMN2-luciferase splicing reporter, luminescence, 30-36 h. Potency, µM (titrated, usually from 46.1 µM), without a hit: at the highest dose activity change, positive = activation, hits mostly activators. actives 2.8% (n = 210,000); further: % of control where 0% means no effect; nearly all actives have a fitted effect of over 55% in size
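HEK293 cells carry an SMN2 […]–luciferase reporter in which exon 7 inclusion puts luciferase in frame. Cells were plated 10-12 h before compound addition, then incubated 30-36 h at 37C. ONE-Glo luminescence was read; sodium butyrate at 4.5 mM final served as control.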
Rab9 promoter act = activators of Rab9 promoter | Huh7 Rab9 promoter-luciferase reporter, luminescence, 24 h | AID 485297 | actives 2.8% (n = 320,000) | Potency, µM (doses to about 9.22 µM), without a hit: at the highest dose activation, negative = inhibition, hits mostly activators; further: % of control where 0% means no effect; nearly all actives have a fitted effect of over 60% in size
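Using Huh7 cells stably transfected with Rab9 promoter–luciferase, compounds were incubated 24 h at 37 °C, 5% CO2; luciferase luminescence was read 10 min after reagent addition.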
ELG1 genotoxic = induces genotoxicity in HEK293T cells with luciferase-tagged ELG1; actives 1.3% (n = 330,000); HEK293T ELG1-luciferase reporter, luminescence, 16 h; AID 504466; Potency, µM (doses to about 46 µM), inactives show at the highest dose activity change, positive = activation, actives largely listed as activators; further: % of control where 0% means no effect; nearly all actives have a fitted effect of over 60% in size
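Quantitative HTS format in 1536-well plates. HEK293T ELG1-luciferase reporter cells receive test compound and are incubated 16 hr at 37 °C, 5% CO2; ONE-Glo added, 30 min room temperature, then luminescence read.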
ELG1 repair inh = blocks ELG1-dependent DNA repair in HEK293T cells; HEK293T ELG1-luciferase reporter, luminescence, 16 h; DNA damage induced by 5-fluorouridine; Potency, µM (titrated, usually from 46.1 µM), for inactives: at the highest dose activity change, negative = inhibition, usual class: inhibitors; actives 2.3% (n = 330,000); AID 504467; further: on the % scale 0 is the no-effect control and ±100 the full control effect; nearly all actives have a fitted effect of over 55% in size
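DMSO vehicle served as the neutral condition. Each well held 2,000 cells given 5-fluorouridine plus compound; after 16 hr at 37 °C/5% CO2, ONE-Glo was added and luciferase measured 30 min later.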
* = called active by the depositor; [ ] = dose if it differs, or a comment. The call rests on the fitted dose curve; in most records, active means well fitted curve in the direction sought with a large enough effect; inconclusive means small, poorly fitted or top-dose-only effect, or another doubt; inactive means no such curve, though single readings can be large; an effect the other way counts as inactive or inconclusive. Potency means the concentration at half of the fitted maximal effect.

`O=C(CNS(=O)(=O)c1cccs1)NCCc1ccc(Cl)cc1` gave NPC1 promoter act -6%, FLuc modulator 3%, Rab9 promoter act -1%, ELG1 genotoxic -3% and ELG1 repair inh -5%.
`COc1ccc(COc2ccc3ccc(=O)oc3c2)cc1` gave NPC1 promoter act 4µM*, FLuc modulator 11µM*, Rab9 promoter act 2.8µM*, ELG1 genotoxic inconclusive and ELG1 repair inh inconclusive.
CCc1ccc(Oc2c(C(F)(F)F)oc3c(CN4CCN(CC)CC4)c(O)ccc3c2=O)cc1 was read as FLuc modulator -12% and SMN2 splice up -18%.
Cc1ccc(S(=O)(=O)Nc2cccc(-c3ccc(N4CCCCC4)nn3)c2)s1 was read as FLuc modulator 1.1µM*.
Screening O=C(O)c1cccc(N2C(=O)c3cccc4cccc(c34)C2=O)c1 returned NPC1 promoter act -4%, FLuc modulator -6%, Rab9 promoter act 1%, ELG1 genotoxic -2% and ELG1 repair inh 1%.
For CCOc1ccccc1N1CCN(C(=O)c2cccs2)CC1 the results were NPC1 promoter act -2%, FLuc modulator 6%, Rab9 promoter act -5%, ELG1 genotoxic -5% and ELG1 repair inh 0%.
For CCc1ccc(-c2cc(C(=O)NCc3ccccn3)c3ccccc3n2)cc1 the results were NPC1 promoter act 2%, FLuc modulator 0.85µM*, SMN2 splice up 2%, Rab9 promoter act 26%, ELG1 genotoxic -13% and ELG1 repair inh inconclusive.
Screening Cc1cccc(C)c1Nc1nnc(SCc2nc3ccccc3s2)s1 returned NPC1 promoter act 6%, FLuc modulator 6µM*, SMN2 splice up inconclusive, Rab9 promoter act 25%, ELG1 genotoxic inconclusive and ELG1 repair inh inconclusive.
Screening COC(=O)N/N=C/c1c[nH]c2ccccc12 returned NPC1 promoter act -3%, FLuc modulator -16%, SMN2 splice up -47%, Rab9 promoter act 1%, ELG1 genotoxic 0% and ELG1 repair inh 0%.
Screening Cc1cccc(C)c1NC(=O)CSc1nc2ncccc2o1 returned FLuc modulator -3%.
For CC(C)c1ccc(NC(=S)NCc2cccs2)cc1 the results were NPC1 promoter act 24%, FLuc modulator 15µM*, SMN2 splice up 17%, Rab9 promoter act 20%, ELG1 genotoxic inconclusive and ELG1 repair inh inconclusive.
For CCOC(=O)c1cc(-c2ccccc2)sc1NC(=O)C(C)Sc1nnnn1C (centres undefined) the results were NPC1 promoter act -1%, FLuc modulator 2%, SMN2 splice up -22%, Rab9 promoter act 9%, ELG1 genotoxic -15% and ELG1 repair inh 18µM*.
Screening O[C@@H](COc1cccc2ccccc12)CN1CCOCC1 returned SMN2 splice up -16%[9.22 µM].
CC(=O)NC(Cc1ccccc1)C(=O)OCC(=O)c1ccccc1 (centres undefined) was read as NPC1 promoter act -4%, FLuc modulator -2%, SMN2 splice up -5%, Rab9 promoter act 3%, ELG1 genotoxic 2% and ELG1 repair inh 6%.
`CC(C)C(NC(=O)c1ccc(F)cc1)C(=O)N1CCN(C(=O)c2ccco2)CC1` (centres undefined) gave NPC1 promoter act -3%, FLuc modulator -1%, Rab9 promoter act 0%, ELG1 genotoxic 0% and ELG1 repair inh 11%.
Screening C/C(=N\N1C(=O)c2ccccc2C1=O)c1cccc([N+](=O)[O-])c1 returned NPC1 promoter act -1%, FLuc modulator 17µM*, SMN2 splice up 13%, Rab9 promoter act 1%, ELG1 genotoxic 0% and ELG1 repair inh 10%.
Cc1ccc(NC(=O)c2nc(S(=O)(=O)Cc3ccc(F)cc3)ncc2Cl)cc1C was read as FLuc modulator -1%.
Screening Cc1cccn2c(Nc3ccccc3)c(-c3cccs3)nc12 returned FLuc modulator inconclusive and SMN2 splice up 5%.
Cc1cc(NC(=O)COC(=O)C2CC2)ccc1Br was read as NPC1 promoter act -5%, FLuc modulator 8.5µM*, Rab9 promoter act -3%, ELG1 genotoxic 2% and ELG1 repair inh 22%.
CNc1sc(C(=O)c2cccs2)c(N)c1-c1nc2ccccc2s1 was read as NPC1 promoter act 4µM*, FLuc modulator 2.7µM*, SMN2 splice up 5µM*, Rab9 promoter act 2.8µM*, ELG1 genotoxic inconclusive and ELG1 repair inh inconclusive.
`Cc1ccc(/C=C/c2onc(C)c2S(=O)(=O)N2CCC(C(=O)Nc3ccccc3C(F)(F)F)CC2)cc1` gave FLuc modulator 2%.
Cc1cc(NS(=O)(=O)c2ccc(NC(=S)NC(=O)/C=C/c3ccccc3)cc2)no1 was read as NPC1 promoter act 1%, FLuc modulator -20%, Rab9 promoter act -4%, ELG1 genotoxic -10% and ELG1 repair inh 3%.
Screening COc1ccc2nc(NC(=O)c3ccc(-n4nc(C)cc4C)cc3)sc2c1 returned NPC1 promoter act -2%, FLuc modulator 0%, SMN2 splice up -23%, Rab9 promoter act 7%, ELG1 genotoxic 11% and ELG1 repair inh inconclusive.
CCc1noc(C)c1C(=O)Nc1nc2ccc(F)cc2s1 was read as NPC1 promoter act inconclusive, FLuc modulator 17µM*, Rab9 promoter act inconclusive, ELG1 genotoxic 9% and ELG1 repair inh inconclusive.
`Cc1ccc(NC(=O)/C=C2\NC(=O)CS2)cc1` gave NPC1 promoter act 3.5µM*, FLuc modulator 7.6µM*, Rab9 promoter act 3.2µM*, ELG1 genotoxic 23µM* and ELG1 repair inh inconclusive.
Screening O=C(c1cccc(Cl)c1)N1CCN(c2ccccn2)CC1 returned NPC1 promoter act 1%, FLuc modulator -2%, SMN2 splice up -3%, Rab9 promoter act -3%, ELG1 genotoxic 1% and ELG1 repair inh 7%.
`c1ccn2c(SCc3ccc4c(c3)OCCO4)nnc2c1` gave NPC1 promoter act inconclusive, FLuc modulator inconclusive, SMN2 splice up 11µM*, Rab9 promoter act 3.5µM*, ELG1 genotoxic 21µM* and ELG1 repair inh inconclusive.
`Cc1scc(C(=O)N/N=C/c2ccsc2)c1C` gave NPC1 promoter act inconclusive, FLuc modulator 2.1µM*, SMN2 splice up 18µM*, Rab9 promoter act 2.8µM*, ELG1 genotoxic 10µM* and ELG1 repair inh inconclusive.

Bioassay records as filed in PubChem.
